{"source": "PubChem BioAssay AID624115", "about": "(Johns Hopkins Ion Channel Center, 2012)", "note": "Screen size: about 4,000 compounds; about 350 (8.8%) were called active.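 Rule for the calls: active = calcium fluorescence ratio at least three times the spread of buffer wells, meaning a non-specific response in parental cells; inactive = the rest.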 These entries were drawn from the full list.", "data": [{"experiment": "calcium response in parental HEK293 cells, primary screen, counter-screen for MrgX1 agonist project, cell-based, Fluo-4 calcium flux, duplicate, agonist mode (AID 624115)", "settings": "parental HEK293, Fluo-4 calcium fluorescence (FDSS), at 10 µM; hits give high values", "values": [{"compound": "Cc1nn(-c2ccccc2)c(C)c1NC(=O)COc1ccc(Cl)cc1Cl", "fluorescence ratio F(max-min)/F0": "inactive"}, {"compound": "COc1ccc(C(=O)NC(=S)NNC(=O)CCc2ccccc2)cc1", "fluorescence ratio F(max-min)/F0": "101 (active)"}, {"compound": "Cc1cc(C)cc(NC(=S)NCCc2c[nH]c3ccccc23)c1", "fluorescence ratio F(max-min)/F0": "inactive"}, {"compound": "CCOC(=O)c1c(C)[nH]c(=S)c(C#N)c1-c1ccccc1", "fluorescence ratio F(max-min)/F0": "inactive"}, {"compound": "Cc1ccc(Nc2nc(-c3ccc(O)cc3O)cs2)nc1", "fluorescence ratio F(max-min)/F0": "inactive"}, {"compound": "O=C(CN1CCN(c2ccc(Cl)cc2)CC1)N1CCCC1", "fluorescence ratio F(max-min)/F0": "inactive"}, {"compound": "CCOC(=O)c1c(NC(=O)CSc2cn(CC)c3ccccc23)sc2c1CCC2", "fluorescence ratio F(max-min)/F0": "inactive"}, {"compound": "COc1ccc(C(=O)NC(=S)NNC(=O)c2c(-c3ccccc3)noc2C)cc1", "fluorescence ratio F(max-min)/F0": "108 (active)"}, {"compound": "COc1ccc(S(=O)(=O)N2CCN(C(=O)NC3CCCCC3)CC2)cc1", "fluorescence ratio F(max-min)/F0": "inactive"}, {"compound": "O=C(Nc1ccc(Cl)cc1)Nc1ccc(Oc2cccnc2)nc1", "fluorescence ratio F(max-min)/F0": "inactive"}, {"compound": "COC(=O)Cc1cc(=O)n(-c2nc3ccccc3s2)[nH]1", "fluorescence ratio F(max-min)/F0": "inactive"}, {"compound": "Cc1ccc(N/C(N)=N/c2nc(C(F)(F)F)cc(C(F)(F)F)n2)cc1", "fluorescence ratio F(max-min)/F0": "inactive"}, {"compound": "Cc1ccc(C(=O)COC(=O)CCN2C(=O)C3C4CC(C(Br)C4Br)C3C2=O)cc1", "note": "(stereo unspecified)", "fluorescence ratio F(max-min)/F0": "inactive"}, {"compound": "CCc1cc2c(SCC(=O)Nc3ncc(Cl)c(C)c3Cl)ncnc2s1", "fluorescence ratio F(max-min)/F0": "inactive"}, {"compound": "CCOC(=O)Nc1ccc2c(c1)N(C(=O)CCN1CCN(CCO)CC1)c1ccccc1CC2", "fluorescence ratio F(max-min)/F0": "inactive"}, {"compound": "O=C(Nc1nnc(-c2ccccc2)o1)c1cc(-c2cccs2)nc2ccccc12", "fluorescence ratio F(max-min)/F0": "inactive"}, {"compound": "O=C1C(=O)N(CC2COc3ccccc3O2)c2ccccc21", "note": "(stereo unspecified)", "fluorescence ratio F(max-min)/F0": "64.3 (active)"}, {"compound": "CC(=O)OC(C)C[N+](C)(C)C", "note": "(stereo unspecified)", "fluorescence ratio F(max-min)/F0": "98.8 (active)"}, {"compound": "CC(C)CC(=O)NC(=S)NNC(=O)c1cccc([N+](=O)[O-])c1", "fluorescence ratio F(max-min)/F0": "53 (active)"}, {"compound": "Nc1ccc(Oc2ccc(Cl)cc2)cc1", "fluorescence ratio F(max-min)/F0": "inactive"}, {"compound": "COc1cccc(-c2cnc(OC(C)(C)C)nc2OC(C)(C)C)c1", "fluorescence ratio F(max-min)/F0": "inactive"}, {"compound": "Fc1ccc2[nH]c3c(N4CCSCC4)ncnc3c2c1", "fluorescence ratio F(max-min)/F0": "51.9 (active)"}, {"compound": "CCc1nnc(NC(=O)CSc2nc3c(c(=O)n2-c2ccccc2OC)SCC3)s1", "fluorescence ratio F(max-min)/F0": "inactive"}, {"compound": "CCS(=O)(=O)c1ccc2c(c1)N(S(=O)(=O)c1ccccc1)CC(C(=O)O)O2", "note": "(stereo unspecified)", "fluorescence ratio F(max-min)/F0": "inactive"}, {"compound": "COc1ccc2c(c1)OC(O)(C(F)(F)C(F)F)CC2=O", "note": "(stereo unspecified)", "fluorescence ratio F(max-min)/F0": "87.4 (active)"}, {"compound": "COc1cccc(CCNC(=O)COc2cccc3c2OC(C)(C)C3)c1", "fluorescence ratio F(max-min)/F0": "inactive"}, {"compound": "CCN(C(=O)CSc1nnc2ccccn12)C1CCS(=O)(=O)C1", "note": "(stereo unspecified)", "fluorescence ratio F(max-min)/F0": "inactive"}, {"compound": "C=CCSc1nc(Cc2ccc(Cl)cc2)nc2ccccc12", "fluorescence ratio F(max-min)/F0": "inactive"}, {"compound": "Cc1ccc2nc(-c3ccc(NC(=O)CN(C)S(=O)(=O)c4ccccc4)cc3)sc2c1", "fluorescence ratio F(max-min)/F0": "inactive"}, {"compound": "CCc1ccc(N(CC(=O)Nc2sc3c(c2C(=O)OC)CCCC3)S(C)(=O)=O)cc1", "fluorescence ratio F(max-min)/F0": "inactive"}, {"compound": "COCCCNC(=O)C1CCN(c2ccc(N3CCOCC3)nn2)CC1", "fluorescence ratio F(max-min)/F0": "inactive"}, {"compound": "N#CC1=C(N)Oc2c(sc3ccccc23)C1c1ccco1", "note": "(stereo unspecified)", "fluorescence ratio F(max-min)/F0": "inactive"}, {"compound": "Nc1cc(OC(=O)c2ccccc2Br)nn1S(=O)(=O)c1ccccc1", "fluorescence ratio F(max-min)/F0": "inactive"}, {"compound": "Cc1ccc(C(C(=O)NC2CCCCC2)N(C(=O)c2csnn2)C2CC2)o1", "note": "(stereo unspecified)", "fluorescence ratio F(max-min)/F0": "inactive"}, {"compound": "CC(C)NC(=S)Nc1cccc2cnccc12", "fluorescence ratio F(max-min)/F0": "inactive"}, {"compound": "CN1/C(=C\\C=C2\\N=C(c3ccc(F)cc3)OC2=O)C(C)(C)c2ccccc21", "fluorescence ratio F(max-min)/F0": "inactive"}, {"compound": "Cc1cc(C)n(CCNC(=O)CC2C(=O)NCCN2Cc2ccc(C)o2)n1", "note": "(stereo unspecified)", "fluorescence ratio F(max-min)/F0": "inactive"}, {"compound": "Cc1ccc2nc(-c3ccc(NC(=O)c4cccnc4)cc3)oc2c1", "fluorescence ratio F(max-min)/F0": "inactive"}, {"compound": "Cc1c(C)c2c(OCC(=O)N[C@@H](C(=O)O)c3ccccc3)cc3c(c2oc1=O)CCC(C)(C)O3", "fluorescence ratio F(max-min)/F0": "inactive"}, {"compound": "Brc1ccccc1C1Nc2cccc3cccc(c23)N1", "fluorescence ratio F(max-min)/F0": "inactive"}, {"compound": "COc1cc2c(cc1O)C(SC)=NC(C)(C)C2", "fluorescence ratio F(max-min)/F0": "inactive"}, {"compound": "COc1cccc(CNC(=O)C2CCN(S(=O)(=O)c3cccc4cccnc34)CC2)c1", "fluorescence ratio F(max-min)/F0": "inactive"}, {"compound": "CCOc1ccc(NC(=O)CCNC(=O)c2ccc(Br)cc2)cc1", "fluorescence ratio F(max-min)/F0": "inactive"}, {"compound": "O=C(C1CCN(S(=O)(=O)c2cnc[nH]2)CC1)N1CCN(Cc2ccc3c(c2)OCO3)CC1", "fluorescence ratio F(max-min)/F0": "inactive"}, {"compound": "CCCCCCCCCCOC(=O)Cn1c(COc2cccc(OC)c2)[n+](C)c2ccccc21", "fluorescence ratio F(max-min)/F0": "inactive"}, {"compound": "C=CCOc1cccc(C2C(C(=O)c3ccc(C)o3)=C(O)C(=O)N2c2nnc(C)s2)c1", "note": "(stereo unspecified)", "fluorescence ratio F(max-min)/F0": "inactive"}, {"compound": "COc1ccc(Nc2nnc(C)c3ccccc23)cc1", "fluorescence ratio F(max-min)/F0": "inactive"}, {"compound": "NC(=O)c1c(Nc2nc3c(F)cccc3s2)sc2c1CCCC2", "fluorescence ratio F(max-min)/F0": "inactive"}, {"compound": "CC1CCCCN1S(=O)(=O)c1ccc(C(=O)Nc2nnc(-c3cccs3)o2)cc1", "note": "(stereo unspecified)", "fluorescence ratio F(max-min)/F0": "inactive"}, {"compound": "O=C(CSc1c2c(nc3ccc(Cl)cc13)CCCC2)NCc1ccco1", "fluorescence ratio F(max-min)/F0": "inactive"}, {"compound": "COc1ccc(C(=O)NC(=S)NC2CCCCC2)cc1", "fluorescence ratio F(max-min)/F0": "inactive"}, {"compound": "COC(=O)c1ccc(COC(=O)C2CCN(S(=O)(=O)c3c(Cl)cccc3Cl)CC2)o1", "fluorescence ratio F(max-min)/F0": "inactive"}, {"compound": "COCC(C)NC(=O)c1ccc(Cl)c(Cl)c1", "note": "(stereo unspecified)", "fluorescence ratio F(max-min)/F0": "inactive"}, {"compound": "O=C(Nc1ccccc1N1CCOCC1)c1csc2c1CCCC2", "fluorescence ratio F(max-min)/F0": "inactive"}, {"compound": "CCOC(=O)c1c(NC(=O)CNC2CCCc3ccccc32)sc(C(N)=O)c1C", "note": "(stereo unspecified)", "fluorescence ratio F(max-min)/F0": "inactive"}, {"compound": "CCCCCCCCCCOC(=O)Cn1c(COc2ccc(C)cc2)[n+](C)c2ccccc21", "fluorescence ratio F(max-min)/F0": "inactive"}, {"compound": "COc1ccc(C(=O)NNC(=S)NC(=O)c2ccccc2)cc1", "fluorescence ratio F(max-min)/F0": "130 (active)"}, {"compound": "COc1ccc(C(=O)CSc2n[nH]c(N)n2)cc1", "fluorescence ratio F(max-min)/F0": "inactive"}, {"compound": "Cc1ccc(-c2nn(C(C)(C)C)c3ncnc(N)c23)cc1", "fluorescence ratio F(max-min)/F0": "inactive"}, {"compound": "CCCc1nc2c(c(=O)c3ccccc3n2C)c(=O)n1C1CCCCCC1", "fluorescence ratio F(max-min)/F0": "inactive"}, {"compound": "O=C(c1cccs1)C1C(c2ccc(Br)cc2)NC(=S)NC1(O)C(F)(F)F", "note": "(stereo unspecified)", "fluorescence ratio F(max-min)/F0": "inactive"}, {"compound": "CCOC(=O)c1cn(Cc2cccc(C)c2)nn1", "fluorescence ratio F(max-min)/F0": "inactive"}, {"compound": "Cc1cccc(NC(=O)C(C)N2C(=O)C3C4CC(C(Br)C4Br)C3C2=O)c1", "note": "(stereo unspecified)", "fluorescence ratio F(max-min)/F0": "94.8 (active)"}, {"compound": "N=C(N)SCc1cccc2ccccc12", "fluorescence ratio F(max-min)/F0": "inactive"}, {"compound": "S=C(NCc1ccc(Cl)cc1)NC12CC3CC(CC(C3)C1)C2", "fluorescence ratio F(max-min)/F0": "inactive"}, {"compound": "COc1ccc(C(=O)NC2CCCc3c2cnn3-c2cccc(C)c2C)c(OC)n1", "note": "(stereo unspecified)", "fluorescence ratio F(max-min)/F0": "inactive"}, {"compound": "OCc1ccc(OCCCOc2cccc3cccnc23)cc1", "fluorescence ratio F(max-min)/F0": "inactive"}, {"compound": "FC(F)(F)c1cc(-c2cccs2)nc(NCc2ccco2)n1", "fluorescence ratio F(max-min)/F0": "inactive"}, {"compound": "Cc1ccc(-n2cnc3ncnc(-c4ccccc4)c32)cc1", "fluorescence ratio F(max-min)/F0": "inactive"}, {"compound": "Cc1nonc1C1CCCN1Cc1nc(-c2ccc(F)cc2F)oc1C", "note": "(stereo unspecified)", "fluorescence ratio F(max-min)/F0": "inactive"}, {"compound": "CCOc1ccc(NC(=O)N2CC=C(n3c(=O)[nH]c4ccccc43)CC2)cc1", "fluorescence ratio F(max-min)/F0": "inactive"}]}]}
